Only some compounds are listed: those with a hit (about 3.9% of all), similar ones and a draw of the others.
TWEAK Fn14 block = TWEAK-Fn14 signaling inhibition | TWEAK-stimulated Fn14 reporter cells, luciferase luminescence, 8 h | inhibition, % at 10 µM | 360,000 tested, 2% active | AID 1159606; in the data active = inhibition above about 50%
TRAIL sens C8 = sensitizes caspase-8 expressing cells to TRAIL; inhibition (viability loss, TRAIL sensitization), % at 10 µM; NB7+C8 cells + TRAIL, ATPlite viability luminescence; AID 624354; 360,000 tested, 1% active;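 active = compounds causing at least 50% loss of cell viability in the single-dose screen, relative to plate controls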
HIF-2a inh = HIF-2a inhibition; inhibition, % at 18.8 µM; 786-0 RCC cells HIF-2a reporter, luciferase luminescence, overnight; 360,000 tested, 0.72% active;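 active = inhibition of the luminescence signal of 40% or more relative to plate controls, in a single-dose primary screen at 18.75 µM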
aSyn UTR inh = MLPCN primary screen, SNCA 5' untranslated region. inhibition, % (tested at 7.5 µM). AID 1813. alpha-synuclein 5'UTR reporter, inhibitor activity. 300,000 tested, 0.82% active; in the data active = inhibition above about 60%;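 note: H4 neuroglioblastoma cells stably carrying SNCA 5'UTR luciferase fusion; 0% = DMSO wells and 100% = positive control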
HSP90 inh = blocks HSP90-mediated luciferase refolding in reticulocyte lysate. 290,000 tested, 0.91% active. Rabbit reticulocyte lysate, luciferase refolding luminescence, 3 h. AID 1789. inhibition, % at 5.6 µM;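 active = inhibition above the screen-wide mean plus 3 SD, computed separately per campaign, cut at about 16% in these data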;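 note: 0% = DMSO wells and 100% = 60 µM geldanamycin wells; inhibitors lower the luminescence because luciferase stays unfolded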
TROY NFkB inh = inhibitors of TROY-dependent NF-kB signaling. Q293 LMP1-TROYcd NF-kB luciferase reporter, 4 h. inhibition, % at 10 µM. AID 1347056. 360,000 tested, 0.98% active;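 active = compounds whose plate-normalised and pattern-corrected inhibition of the luciferase reporter signal at the single screening dose is 50% or more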
HSP90 confirm = confirmation of HSP90 inhibitors | shares compounds with HSP90 inh | rabbit reticulocyte lysate, luciferase refolding luminescence, 3 h | inhibition, % at 5.9 µM | 2,300 tested, 64% active; in the data active = inhibition above about 18%;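 note: 0% = vehicle wells and 100% = reference inhibitor wells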
FLuc counter = counter-screen for HSP90 inhibitors: inhibitors of firefly luciferase; 2,300 tested, 48% active; shares compounds with HSP90 inh; inhibition, % at 5.9 µM; AID 1847; purified native firefly luciferase, luminescence;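 active = inhibition above the mean inhibition of all tested sample wells plus 3 SD, cut at about 10% in these data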;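 note: 0% = DMSO with luciferase and 100% = wells lacking luciferase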
Target sequence (P08659 whole entry, looked up): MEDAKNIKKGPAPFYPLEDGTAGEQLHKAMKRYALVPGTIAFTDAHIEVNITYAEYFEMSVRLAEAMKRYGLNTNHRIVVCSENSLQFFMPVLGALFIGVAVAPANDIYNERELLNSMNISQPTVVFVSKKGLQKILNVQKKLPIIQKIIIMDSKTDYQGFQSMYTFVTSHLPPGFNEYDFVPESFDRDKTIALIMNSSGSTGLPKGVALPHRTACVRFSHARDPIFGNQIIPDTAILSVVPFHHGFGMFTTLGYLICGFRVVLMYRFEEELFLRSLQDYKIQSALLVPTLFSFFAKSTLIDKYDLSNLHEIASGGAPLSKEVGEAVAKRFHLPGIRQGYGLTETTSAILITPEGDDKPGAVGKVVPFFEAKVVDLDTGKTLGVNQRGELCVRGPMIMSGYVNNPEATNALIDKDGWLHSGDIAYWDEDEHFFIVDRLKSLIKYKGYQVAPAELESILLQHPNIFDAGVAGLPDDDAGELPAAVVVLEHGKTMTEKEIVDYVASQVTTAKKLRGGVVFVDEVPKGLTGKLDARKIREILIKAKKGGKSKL
Numbers without * were called inactive; u = inconclusive; x = not tested or not shown.

SMILES	TWEAK Fn14 block	TRAIL sens C8	HIF-2a inh	aSyn UTR inh	HSP90 inh	TROY NFkB inh	HSP90 confirm	FLuc counter
CCCCN(C(=O)c1ccc(N2C(=O)c3ccccc3C2=O)cc1)c1c(N)n(CC(C)C)c(=O)[nH]c1=O	2.6	4.3	-5.3	x	x	-1.9	x	x
O=[N+]([O-])c1ccc(NC2CCCC2)cc1	-1.6	5.3	-23.1	8.0	20.0*	-23.3	-7.2	-12.3
COc1ccc2sc(NC(=O)c3ccco3)nc2c1	69.8*	68.2*	-66.9	22.5	55.6*	41.8	60.5*	48.0*
CC(C)C[C@@H](CN1CCC[C@H]1CN1C(=O)C(=O)NC[C@@H]1Cc1ccccc1)N1C[C@H](Cc2ccccc2)N(CC2CCCCCC2)C(=O)C1=O	34.9	18.3	-30.4	x	x	45.4	x	x
CCCCC(=O)Nc1nnc(C)s1	8.2	-5.5	3.3	-3.8	-1.8	-6.0	x	x
Cc1nnc(SCc2cnc(-c3ccc(C(C)C)cc3)s2)n1C	32.7	88.3*	-50.8	x	38.2*	-9.4	50.4*	41.2*
COC(=O)c1ccc2nc(NC(=O)C(C)(C)C)sc2c1	96.4*	90.2*	38.7	u	66.8*	80.5*	77.8*	73.5*
O=C(Nc1ccncc1)c1ccc(Cl)c(S(=O)(=O)N2CCCCC2)c1	38.6	13.7	2.9	-24.2	x	17.4	x	x
COc1cc(SC)ccc1C(=O)Nc1ccc(Cl)cn1	90.8*	90.3*	53.1*	99.7*	26.1*	73.8*	89.7*	84.2*
Clc1ccc(-c2nnc(NC3=NCCCCC3)o2)cc1	93.3*	47.4	23.7	75.1*	45.2*	66.2*	71.2*	67.9*
O=[N+]([O-])c1cccc(-c2nnc(-c3ccc4c(c3)OCO4)o2)c1	-57.4	18.1	-212.5	-77.8	3.1	-55.1	x	x
Cc1cc(-c2csc(NC(=O)c3ccc(S(=O)(=O)N(C)C)cc3)n2)c(C)n1-c1ccccc1	17.0	-2.7	22.7	-16.9	21.6*	-10.5	40.9*	-1.6
Cc1nc(NC(=O)c2ccccc2)sc1-c1csc(N)n1	30.2	5.6	-195.9	-39.5	61.0*	-43.3	11.3	-23.9
CC(=O)N1CCN(CC(=O)Nc2cc(S(=O)(=O)N3CCCCC3)ccc2C)CC1	11.9	5.5	0.8	x	x	10.5	x	x
COC(=O)C1(C(=O)OC)C2CCCCC2N(S(=O)(=O)c2ccc(C)cc2)[C@@H]1CC(C)=O (stereo partly drawn)	x	-11.8	-0.4	x	x	x	x	x
O=C(COc1ccc2c(c1)OCO2)Nc1nccs1	66.0*	52.6*	-35.4	23.0	37.1*	34.6	52.7*	36.4*
CC1CN/C(=C\C(=O)c2ccc(Cl)cc2)C(=O)N1 (stereo not drawn)	73.4*	13.6	-84.9	34.8	21.9*	-13.4	40.2*	24.4*
O=C1CCC(=O)N1c1ccc(-c2nc3ccccc3s2)cc1	90.4*	77.7*	-66.5	-119.8	46.3*	82.7*	74.4*	66.0*
O=C(c1ccccc1)c1nn(-c2ccccc2)c(=O)cc1C(F)(F)F	43.1	-0.2	27.9	-49.8	1.9	11.2	x	x
O=C(COc1ccc(Cl)cc1)OCC(=O)N1CCCc2ccccc21	6.8	-2.8	16.0	-4.2	-0.6	9.5	x	x
Cc1ccc(S(=O)(=O)N2CCN(C(=O)COC(=O)c3ccc(Cl)nc3)CC2)c(C)c1	0.3	-5.9	-0.4	x	x	-1.2	x	x
Nc1c(C(=O)Nc2ccccc2)nnn1-c1ccc2c(c1)OCCO2	56.5*	45.6	-124.4	13.2	23.6*	31.7	44.6*	31.0*
COc1cc(C2NC(=O)NC(c3ccccc3)=C2C(C)=O)c(Br)c(Br)c1O (stereo not drawn)	-0.2	-1.0	8.6	5.8	17.9*	6.8	-0.5	-2.3
O=C(CCNC(=O)c1ccccc1Cl)Nc1ccc2c(c1)OCO2	-0.2	4.7	6.1	19.0	2.3	2.0	x	x
CN(C)c1ncc(S(=O)(=O)c2ccc(Cl)cc2)c(-c2ccccc2)n1	4.0	-1.1	10.6	22.5	-0.8	1.4	x	x
SMILES	TWEAK Fn14 block	TRAIL sens C8	HIF-2a inh	aSyn UTR inh	HSP90 inh	TROY NFkB inh	HSP90 confirm	FLuc counter
CCOc1ccc(N(CC(=O)Nc2ccc(C)cc2)S(=O)(=O)c2c(C)noc2C)cc1	-1.5	7.9	6.3	-0.1	-0.6	9.0	x	x
O=S1(=O)CC(N2CC=CC2)CN1Cc1cn(Cc2ccccc2)nn1 (stereo not drawn)	17.2	12.2	2.3	x	x	0.9	x	x
CC(=O)N(Cc1cc(=O)[nH]c2ccccc12)c1cccc(C)c1	0.9	-8.1	19.0	9.2	2.7	6.1	x	x
O=C(O)c1ccccc1NC(=O)c1cc2ccccc2oc1=O	20.0	4.1	-180.8	-23.2	23.1*	19.4	1.9	-6.4
CC(=O)N(CCN1CCOCC1)Cc1cc2cc3c(cc2nc1Cl)OCO3	2.3	-2.0	-4.5	-6.1	23.9*	-8.2	-6.6	-7.5
Cc1nc(N)sc1-c1csc(NCc2ccccc2)n1	0.9	-12.7	5.3	-7.3	56.4*	-7.9	6.3	-5.1
COc1ccc(C(=O)/C=C/Nc2cc(C)ccn2)cc1	74.8*	61.4*	-46.1	25.7	31.0*	5.8	68.5*	54.8*
CC1=NN(c2ccc(F)cc2)C(=O)C1C(c1cccc(O)c1)c1c(C)[nH]n(-c2ccc(F)cc2)c1=O (stereo not drawn)	-1.2	-2.0	14.6	13.2	14.9	2.6	x	x
CC(C)(C)C(=O)Nc1nc2cc3c(cc2s1)OCO3	18.6	16.4	-321.9	-144.3	6.6	-29.6	x	x
O=C1NC(=O)C([N+](=O)[O-])=C(O)C1=O	13.6	-9.3	5.6	x	x	-10.8	x	x
CCOC(=O)N(C)C[C@@H]1OCc2cnnn2CCCC(=O)N([C@H](C)CO)C[C@@H]1C	-11.9	13.3	-3.0	x	x	-8.3	x	x
O=C(CSc1ncnc2nc[nH]c12)c1ccccc1	8.1	24.4	-155.7	-86.9	-2.5	-29.3	x	x
c1ccc(-c2nc(-c3ccccn3)no2)cc1	93.8*	75.3*	32.8	-18.3	45.9*	73.3*	79.5*	70.3*
COc1ccccc1Nc1nn2c(=O)c3ccc(C(=O)N4CCCCC4)cc3nc2s1	4.3	8.1	5.8	10.5	-0.6	-24.2	x	x
FC(F)(F)c1ccc(/C=N/NC(=S)NC2CCCCC2)cc1	-17.1	1.8	-56.4	17.6	-9.6	-9.6	x	x
CCCc1cc(=O)oc2cc(OCc3ccc(C(=O)O)o3)ccc12	-13.8	-15.8	-9.1	6.7	23.0*	-34.0	17.6*	-24.3
CCN1CCN(Cc2ccc(NC(=O)c3cc(NC(=O)c4ccno4)cc(OC)c3)cc2C(F)(F)F)CC1	7.2	10.8	-26.3	-44.7	x	-10.3	x	x
O=C1NC[C@H](CCCCN2CCN(CCc3ccc(O)cc3)C(=O)C2=O)N(CCC2CCCCC2)C1=O	-2.0	3.6	-2.3	x	x	6.2	x	x
Cc1ccc2nc(-c3ccc(N)cc3)sc2c1	26.4	83.5*	-76.2	90.0*	49.7*	-4.3	69.0*	66.4*
Cc1ccc(-c2nc3ccc([N+](=O)[O-])cc3[nH]2)cc1	50.9*	34.3	-96.6	-37.7	24.6*	16.7	41.6*	43.4*
Cc1nnc(N/N=C/c2ccc(-c3ccccc3F)o2)n1N	-20.9	4.2	-165.7	-107.5	64.6*	-65.6	18.1*	-11.0

Screens: PubChem, several laboratories
